# CtBP-E1A blk: inhibitors of CtBP/E1A interaction | AlphaScreen GST-E1A/His-CtBP binding, 1536-well; stronger effect = lower value | hit rate 0.49% among 340,000 | activity change, % (no concentration beside the values); also: % is scaled to controls: 0 for no effect and ±100 for the full control effect
#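 GST-E1A and His-tagged CtBP (125 nM each as 5X stock) were preincubated with pin-transferred compound for 2 h at 37 °C in the dark, then glutathione donor and nickel acceptor beads were added for 1 h before AlphaScreen reading.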
# TSHR antag: human thyrotropin receptor antagonism | P16473 | TSHR-expressing cells, TSH-stimulated cAMP HTRF, 2 h; stronger effect = lower value | hit rate 0.2% among 330,000 | AID 504810 | activity change, negative = inhibition, % at 11.5 µM;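 active = activity change below a set negative limit, meaning inhibition stronger than a set level, cut at about -70% in these data; inconclusive = activity change between two set negative limits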; also: % is scaled to controls: 0 for no effect and ±100 for the full control effect
#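 Inhibition of cAMP made by TSHR-expressing cells under TSH stimulation (4nM final, EC80; 2 h, 37 deg C) is quantified with a one-step lysis HTRF kit, anti-cAMP cryptate versus cAMP-d2.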
# Six1-Eya2 inh: blocks human Six1 binding to Eya2 | Q15475+O00167 | AlphaScreen GST-Six1/His-Eya2 binding, biochemical; stronger effect = lower value | activity change, % (concentration not given with the values) | hit rate 0.56% among 360,000 | AID 651725; also: % is scaled to controls: 0 for no effect and ±100 for the full control effect
#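 Six1/Eya2 binding was read as AlphaScreen signal after compounds were pinned into GST-Six1 plus His-tagged Eya2 (5X stock 250/500 nM) in pH 8.0 Tris/NaCl/TCEP buffer, beads added, then incubated 1 h, 37 C, dark.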
# BCR signal inh: blocks chronic active B-cell receptor signaling. ABC-DLBCL IkBa-CBG/CBR reporter, luminescence ratio, 4 h. Potency, µM (highest dose often 46.1 µM), inactives show at the highest dose activity change, negative = inhibition, usual class: inhibitors. hit rate 0.05% among 340,000. AID 493014; active = well fitted inhibition curve with a large enough effect in the signal ratio, with a control signal flat, not every such curve was filed as active; inconclusive = small, poorly fitted or top-dose-only effect, or effect the other way, or a change in a side signal; the % refers to the signal ratio;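 also: potency is read from the fitted curve at half-maximal effect; plate controls were basal doxycycline-induced cells for no effect and cells given 10 µM MG132 for full effect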
#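 TMD8 human ABC-DLBCL cells with doxycycline-inducible IκBα–green luciferase fusion and unfused red luciferase, in 0.5% FBS medium; compounds up to 46 uM, 4 h at 37C. Green/red luminescence ratio, filter-overlap corrected, fitted to concentration-response curves.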
# S-ASM inh: blocks human secretory acid sphingomyelinase | AID 504937 | placental ASM, HMU-PC fluorogenic substrate, 60 min | hit rate 0.006% among 340,000 | Potency, µM (doses to about 57.5 µM), without a hit: at the top dose activity change, negative = inhibition, actives largely listed as inhibitors; active = well fitted inhibition curve with a large enough effect; inconclusive = small, poorly fitted or top-dose-only effect; inactive = no such curve, though single readings can be large or run the other way; also: potency is read from the fitted curve at half-maximal effect
# Target sequence (P17405 47-631 limits assumed): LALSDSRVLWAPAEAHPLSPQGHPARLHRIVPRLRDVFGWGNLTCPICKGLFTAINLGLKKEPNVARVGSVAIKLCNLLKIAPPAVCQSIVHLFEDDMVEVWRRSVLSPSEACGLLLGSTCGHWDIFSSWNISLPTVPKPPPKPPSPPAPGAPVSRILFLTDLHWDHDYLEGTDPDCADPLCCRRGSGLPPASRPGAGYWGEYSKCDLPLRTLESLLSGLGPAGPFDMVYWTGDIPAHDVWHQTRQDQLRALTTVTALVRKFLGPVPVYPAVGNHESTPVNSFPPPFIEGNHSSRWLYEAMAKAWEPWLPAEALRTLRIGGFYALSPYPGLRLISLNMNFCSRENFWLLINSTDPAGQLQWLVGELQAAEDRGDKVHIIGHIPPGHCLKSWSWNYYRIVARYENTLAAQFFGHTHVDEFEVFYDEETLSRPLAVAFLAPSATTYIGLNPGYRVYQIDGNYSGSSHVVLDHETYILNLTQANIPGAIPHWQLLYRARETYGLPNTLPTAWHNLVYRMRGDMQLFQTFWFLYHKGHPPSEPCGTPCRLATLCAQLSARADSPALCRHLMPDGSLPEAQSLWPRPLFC
#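 Fluorescence read-out (Ex 386 nm, Em 447 nm) after stopping the reaction at pH 10. Enzyme: ASM from human placenta; substrate HMU-PC0, 9 uM final; 60 min, 37 °C. Compound preincubation 10 min, ambient temperature.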
# * marks the source's active call; other numbers are inactive results; ? = inconclusive; . = no result shown. An excerpt weighted towards active compounds, which were near 0.85% of everything screened. Rule as the data show it, unless noted: active = activity change below about -65%; inconclusive = mostly about -30% to -63%; inactive = weaker than that.
SMILES,CtBP-E1A blk,TSHR antag,Six1-Eya2 inh,BCR signal inh,S-ASM inh
O=C(CSc1ccccn1)Nc1ccccc1F,3,1,-6,-2%,-2%
CC(C)CSC1=NSC2=NC(=O)/C(=C\c3coc4ccccc4c3=O)C(=N)N12,-5,-25,4,?,-14%
COc1cc(/C=N/N(C)C2=NS(=O)(=O)c3ccccc32)cc(OC)c1OC,-92*,-8,-83*,-1%,6%
Cc1ccc(S(=O)(=O)N(Cc2ccccc2)c2ccccc2C(=O)N2CCCCC2)cc1,-4,-78*,-10,1%,-2%
O=C(NC(=S)NNC(=O)c1ccccc1O)c1ccco1,-7,-5,-91*,?,4%
COc1ccc(Cl)cc1NC(=O)CN(C)C(=O)CCC(=O)c1cc(C)sc1C,-19,7,0,-5%,-3%
Cc1ccc(S(=O)(=O)Nc2cccc3cccnc23)c([N+](=O)[O-])c1,-80*,-30,-91*,?,-1%
CC1CCN(C2=C(NS(=O)(=O)c3ccc(Br)cc3)C(=O)c3ccccc3C2=O)CC1,.,-5,-84*,?,-13%
O=C(NCC(c1cccs1)S(=O)(=O)c1cccs1)c1ccc(C(F)(F)F)cc1 (stereo not drawn),.,.,.,0%,.
O=C(O)c1ccc(O)c2ncccc12,.,-3,.,-15%,.
O=C(NCCCN1CCOCC1)C(=O)N/N=C/c1ccccc1Cl,.,19,1,?,4%
O=C(CN1CC(=O)Oc2ccccc21)NCc1ccco1,?,9,-72*,?,3%
O=[N+]([O-])c1ccccc1Nc1ccccc1,?,-6,-67*,2%,-5%
O=C(O)c1ccc2c(c1)C(=O)N([C@H](Cc1ccc(O)cc1)C(=O)O)C2=O,.,-7,.,-13%,.
COc1cccc(NS(=O)(=O)c2ccc3[nH]cc(C(=O)N(C)C4CCCCC4)c(=O)c3c2)c1,.,.,.,9%,.
O=c1[nH]c(C2CCN(S(=O)(=O)c3cccc(Cl)c3)CC2)nc2c1nnn2Cc1ccccc1,-9,-103*,-18,5%,-16%
Cc1cccc(N2CCN(S(=O)(=O)c3cc(C(=O)Nc4ccc(Oc5ccccc5)cc4)ccc3F)CC2)c1C,.,.,.,2%,.
Cc1cccc2cc(/C=N/NC(=O)c3ccccc3O)c(Cl)nc12,-2,-72*,-3,-2%,-10%
COc1cc(C(C(=O)NCc2ccccc2)N(C(=O)c2snc(C(N)=O)c2N)C2CCCC2)cc(OC)c1OC (stereo not drawn),-2,-108*,-1,-5%,76%
CCN(CC)c1ccc(C(=O)OCC(=O)N2CCCC2)cc1,1,-111*,0,-14%,-1%
CCN(CC)CCN(C(=O)c1ccc2ccccc2c1)c1nc2cc3c(cc2s1)OCO3,-21,9,-29,-9%,-7%
O=c1[nH]c2ccc(Cl)cc2c(-c2ccccc2)c1CN1CCOCC1,-81*,3,-73*,-7%,-1%
O=C(Cc1n[nH]c(=O)[nH]c1=O)N/N=C/c1c(O)ccc2ccccc12,-68*,24,-87*,2%,23%
CCC1(c2ccccc2)NC(=O)N(CC(=O)Nc2ccccc2N2CCCC2)C1=O (stereo not drawn),-68*,.,0,-8%,-1%
CCOc1ccc2[nH]c3nc(SCC(=O)NCC4CCCO4)nnc3c2c1 (stereo not drawn),-86*,-31,-90*,-3%,-1%
SMILES,CtBP-E1A blk,TSHR antag,Six1-Eya2 inh,BCR signal inh,S-ASM inh
C/C(=N\NC(=O)c1ccncc1)c1cc2ccccc2o1,-7,-1,-2,-6%,4%
Oc1c(Cl)cc(Cl)c2cccnc12,-90*,-2,-90*,?,5%
CCN(CC)C(=O)Cn1c(=O)n(-c2ccc(C)c(C)c2)c(=O)c2c(C)c(C(=O)N(CC)CC)sc21,.,.,.,-6%,.
CN1CCN(S(=O)(=O)Cc2ccccc2Cl)CC1,0,0,1,0%,1%
Cc1ccc(C(=O)Nc2ccc3c(c2)N(C)C(=O)c2ccccc2S3)cc1,.,.,.,-16%,.
COc1ccccc1NC(=O)CSc1ccc(-c2ccccn2)nn1,-90*,12,-89*,-10%,0%
O=S(=O)(c1ccc(NC(=S)N/N=C/c2ccc(O)c(O)c2)cc1)N1CCOCC1,-27,-7,-13,-1%,0%
CCN(c1ccccc1)S(=O)(=O)c1ccc(NC(=O)c2nc(S(C)(=O)=O)ncc2Cl)cc1,6,-89*,2,?,-9%
O=c1c2c(-c3ccccc3)csc2ncn1/N=C/c1cccc([N+](=O)[O-])c1O,-72*,8,?,13%,-14%
COc1cccc(NC(=O)Cn2nnc(-c3nc(-c4ccccc4)no3)c2N)c1,.,.,.,-29%,.

# Bioassay records (PubChem)
